Among the data in PubChem BioAssay (NCI) are growth values, retold here.

About 83,000 compounds went through this panel and 20% of them were active in at least one assay; those are over-represented in the sample as a whole.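 The test compound was applied at a single concentration to cells in 96-well plates for 48 hours, and percent growth was recorded.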 Active and inactive are the calls of the source. How the source made its calls: active means growth percent below 10; inactive means the rest.

The test system of this assay is SR leukemia. The experiment in a line: NCI-60 one-dose screen, 48 h (100 = growth as untreated, 0 = no growth, -100 = all killed). As to conditions: 10 µM unless noted.
As to `O=C(O)C(O)C(O)C(=O)O.[NH-]C1CCCCC1[NH-].[Pt+2]` (centres undefined), the growth was 117% (inactive). As to `Cc1ccc(Nc2c(C(N)=O)cnc3ccc(-c4csc(N)n4)cc23)cc1`, the growth is 94.8% (inactive). As to `Cl/C(=N\Nc1ccccc1)c1ccccc1`, the growth is 123% (inactive). As for `COc1cc(-c2c3sc(=O)[nH]c3nc3c2c(=O)[nH]n3C(C)C)cc2c1OCO2`, the growth is 81.5% (inactive).

In the case of `CC(C)(C)n1cc(-c2ccnc(NCCNS(=O)(=O)c3ccccc3)c2)c(-c2cccc(O)c2)n1`, the growth is 27.3% (inactive). For the molecule `COC(=O)C12C3C(=O)N(c4ccc(OC)cc4)C(=O)C3C(c3cn(-c4ccccc4)nc3C)N1[C@H](c1cn(-c3ccccc3)nc1C)[C@@H]1C(=O)N(c3ccc(OC)cc3)C(=O)[C@@H]12` (some centres undefined), the growth was 91% (inactive). In the case of `CC/C(Cc1ccccc1)=C(/c1ccc(O)cc1)c1ccc(OCCN2CCCC2)cc1`, the growth is -40.2% (active). As for `CCCCCC(=O)N(CCCC)CCCC`, the growth is 95.5% (inactive). `COc1cccc(/C=C2/C(=O)N(Cc3ccco3)SC2=S)c1OC`: the growth was -0.493% (active). Take `COc1ccc(-c2cc(/C=C3\C(=O)Nc4ccc(Cl)cc43)[nH]n2)cc1`: the growth is 10.6% (inactive).

As for `CCOC(=O)C(C#N)C1CCCCC1` (centres undefined), the growth is 84.3% (inactive). Regarding `CC(C)[C@H]1COC(=O)N1[C@@H]1C(=O)N([C@@H](CCC(=O)N2CCN(C3CCCC3)CC2)C(=O)N[C@@H]2CCCc3ccccc32)[C@@H]1/C=C/c1cccc(Br)c1`, the growth was -18.9% (active). For `Nc1ccc(N2CCOCC2)cc1` the value was 110% (inactive).

Regarding `COc1cccc(/C=C\C(=O)c2ccccc2)c1`, the growth is 47.5% (inactive).
